# Measurements taken from PubChem BioAssay (NCI).
# This is part of a sample that, as a whole, favours compounds with a hit. Of some 79,000 tested, about 15% had one in any assay. Calls of active or inactive are those of the source. No stated cut-off is given here; in the data, active means growth inhibition above about 70%; inactive means the rest. Where a SMILES comes first, the peptide text is derived from it. The star is where a group is joined. Trt = c1ccc(C(c2ccccc2)(c2ccccc2)*)cc1; Cbz = O=C(OCc1ccccc1)*; Bz = O=C(c1ccccc1)*
# Test: NCI Yeast Anticancer Drug Screen. Data for the mec2-1 strain (AID 157)
# Conditions: S. cerevisiae mec2-1 strain, at 50.0 µM, active compounds read high
# Outline: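 Using mec2-1 yeast: add compound, measure growth, express inhibition versus vehicle-treated cultures.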
row,SMILES,growth inhibition
1,C#CCNC(=O)NC(CCCCNC(=O)OCc1ccccc1)C(=O)OCc1ccccc1 (centres undefined),2.9% (inactive)
2,Cc1ccc(N=C=Nc2ccc(C)cc2)cc1,2.65% (inactive)
3,OCC(F)(F)C(F)(F)C(F)(F)C(F)(F)C(F)(F)C(F)(F)C(F)(F)C(F)F,-11.2% (inactive)
4,OC(CCCN1CCN2CCc3[nH]c4ccccc4c3C2C1)c1ccc(F)cc1 (centres undefined),-1.8% (inactive)
5,Cc1ccc(C(=O)/C(C#N)=C/Nc2c(C)n(C)n(-c3ccccc3)c2=O)cc1,23.6% (inactive)
6,COC1OC2COC(c3ccccc3)OC2C(OC(C)=O)C1OS(=O)(=O)c1ccc(C)cc1 (centres undefined),14.1% (inactive)
7,Nc1ccc(N=Nc2c(S(=O)(=O)O)cc3cc(S(=O)(=O)O)cc(O)c3c2O)cc1,-16.4% (inactive)
8,O=C(c1ccccc1)C1CCCCN1C(=O)c1ccccc1 (centres undefined),-8.3% (inactive)
9,O=C(Cn1c(=O)oc2ccc(C(=O)c3ccc(F)cc3)cc21)c1ccccc1,-24.5% (inactive)
10,COc1cc(/C=C(\C#N)c2ccccn2)cc(Br)c1O,5.15% (inactive)
11,CCC(NC(C)c1ccccc1)C(O)c1ccc(OCc2ccccc2)c(OCc2ccccc2)c1 (centres undefined),91.5% (active)
12,CC(=O)Nc1ccc2nc(/C=C/c3ccc(N(C)C)cc3)c(=O)oc2c1,18.6% (inactive)
13,CC(C)CCN(CC(C)C)C(=O)c1ccc([N+](=O)[O-])cc1 (tested in a mixture with another compound),0.6% (inactive)
14,CNC(CCCC1CCCCC1)C(=O)O (centres undefined),5.7% (inactive)
15,C(=C\c1csnn1)/c1ccc(/C=C/c2csnn2)cc1,15.9% (inactive)
16,CC(SC(=S)N1CCOCC1)C(=O)O (centres undefined),-6.8% (inactive)
17,CC(C)(C)C(=O)C(C(c1ccccc1)N1CCOCC1)N1CCOCC1 (centres undefined),-5.8% (inactive)
18,CC(=O)CC(=O)NC(C)(C)CC(C)(C)C,-41.9% (inactive)
19,COC1OC(CCl)C(Cl)C(Cl)C1O (centres undefined),-7.85% (inactive)
20,O=c1cc(N2CCOCC2)n2c(ccc3ccccc32)n1,-2.4% (inactive)

row,SMILES,growth inhibition
1,CC(=O)OCC1OC(n2c3c(c(-c4ccc(Cl)cc4)c(C#N)c2=S)C(=O)CC(C)(C)C3)C(OC(C)=O)C(OC(C)=O)C1OC(C)=O (centres undefined),-10.9% (inactive)
2,CCCC(C)NC(=O)c1ccc(Cl)c(Cl)c1 (centres undefined),4.9% (inactive)
3,O=c1[nH]c(=O)n(C2CC(O)C(CO)O2)c2ncncc12 (centres undefined),-0.3% (inactive)
4,CC1C(O)CC2(C(C)C)CC12 (centres undefined),-0.25% (inactive)
5,CCOC(=O)c1ccc(OCC)cc1O,-8% (inactive)
6,Nc1c(Cl)cc2c(c1Br)Cc1cc(F)ccc1-2,2.15% (inactive)
7,CNC(=S)N(C)/N=C/c1ccccc1,2.4% (inactive)
8,O=C(NC/C=C/Br)Oc1cccc2ccccc12,18.6% (inactive)
9,COC(=O)C(CSC(=O)c1ccccc1)NC(=O)CNC(=O)CNC(=O)C(CCCCNC(=O)OCc1ccccc1)NC(=O)CNC(=O)C(CSC(c1ccccc1)(c1ccccc1)c1ccccc1)NC(=O)OCc1ccccc1 (centres undefined) (Cbz-C(Trt)GK(Cbz)GGC(Bz)-OMe; configuration not given here),22.9% (inactive)
10,CC1(C)C(=O)/C=C\C(=O)C(C)(C)C2=CC=C(O2)C(C)(C)C(=O)C(Br)C(Br)C(=O)C(C)(C)C2=CC=C1O2 (centres undefined),-18.1% (inactive)
11,CCc1c2c(nc3ccc(O)cc13)-c1cc3c(c(=O)n1C2)COC(=O)[C@]3(O)CC,-5.5% (inactive)
12,C[N+](C)(C)C1C2(CCCCC2)NC(=O)C12CCCCC2 (centres undefined),-0.75% (inactive)
13,O=C(NNC(=O)C(F)(F)F)C(F)(F)F,-3.4% (inactive)
14,CC(Cc1ccccc1)c1ccccc1 (centres undefined),16.2% (inactive)
15,OC1C(OCc2ccccc2)OC(COCc2ccccc2)C(OC2OC(COCc3ccccc3)C(OCc3ccccc3)C(OCc3ccccc3)C2OCc2ccccc2)C1OCc1ccccc1 (centres undefined),-9.85% (inactive)
16,CCCCOC(=O)c1cccc2c1-c1ccccc1C2=O,-6.55% (inactive)
17,C=CCn1c(SC)nc2c(c1=O)CCCC2,-13.4% (inactive)
18,CCCCCCCCCCCCCCCCCC(=O)Nc1nc(N)nc(N)n1,15.1% (inactive)
19,O=C(O)c1ccc(CC2CCCC2)cc1,25.9% (inactive)
20,CCC(=O)c1cccc(-c2ccccc2)c1CC,-7% (inactive)

# Test: NCI Yeast Anticancer Drug Screen. Data for the cln2 rad14 strain (AID 165);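 further: 0% = growth equal to vehicle treated cultures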
# Conditions: S. cerevisiae cln2 rad14 strain, at 50.0 µM, active compounds read high
# Outline: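 Yeast strain cln2 rad14, bearing defects in cell cycle control and DNA repair, serves as the test system; values reflect growth inhibition compared with vehicle.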
row,SMILES,growth inhibition
1,C#CCNC(=O)NC(CCCCNC(=O)OCc1ccccc1)C(=O)OCc1ccccc1 (centres undefined),10.3% (inactive)
2,Cc1ccc(N=C=Nc2ccc(C)cc2)cc1,-9.75% (inactive)
3,OCC(F)(F)C(F)(F)C(F)(F)C(F)(F)C(F)(F)C(F)(F)C(F)(F)C(F)F,-11.5% (inactive)
4,OC(CCCN1CCN2CCc3[nH]c4ccccc4c3C2C1)c1ccc(F)cc1 (centres undefined),14.3% (inactive)
5,Cc1ccc(C(=O)/C(C#N)=C/Nc2c(C)n(C)n(-c3ccccc3)c2=O)cc1,12.8% (inactive)
6,COC1OC2COC(c3ccccc3)OC2C(OC(C)=O)C1OS(=O)(=O)c1ccc(C)cc1 (centres undefined),3.35% (inactive)
7,Nc1ccc(N=Nc2c(S(=O)(=O)O)cc3cc(S(=O)(=O)O)cc(O)c3c2O)cc1,-23.9% (inactive)
8,O=C(c1ccccc1)C1CCCCN1C(=O)c1ccccc1 (centres undefined),-17.3% (inactive)
9,O=C(Cn1c(=O)oc2ccc(C(=O)c3ccc(F)cc3)cc21)c1ccccc1,-27.9% (inactive)
10,COc1cc(/C=C(\C#N)c2ccccn2)cc(Br)c1O,17.2% (inactive)
11,CCC(NC(C)c1ccccc1)C(O)c1ccc(OCc2ccccc2)c(OCc2ccccc2)c1 (centres undefined),91.3% (active)
12,CC(=O)Nc1ccc2nc(/C=C/c3ccc(N(C)C)cc3)c(=O)oc2c1,16.7% (inactive)
13,CC(C)CCN(CC(C)C)C(=O)c1ccc([N+](=O)[O-])cc1 (tested in a mixture with another compound),-3.25% (inactive)
14,CNC(CCCC1CCCCC1)C(=O)O (centres undefined),11.4% (inactive)
15,C(=C\c1csnn1)/c1ccc(/C=C/c2csnn2)cc1,11.9% (inactive)
16,CC(SC(=S)N1CCOCC1)C(=O)O (centres undefined),-4.8% (inactive)
17,CC(C)(C)C(=O)C(C(c1ccccc1)N1CCOCC1)N1CCOCC1 (centres undefined),-17% (inactive)
18,CC(=O)CC(=O)NC(C)(C)CC(C)(C)C,10.8% (inactive)
19,COC1OC(CCl)C(Cl)C(Cl)C1O (centres undefined),-44.2% (inactive)
20,O=c1cc(N2CCOCC2)n2c(ccc3ccccc32)n1,13.2% (inactive)

row,SMILES,growth inhibition
1,CC(=O)OCC1OC(n2c3c(c(-c4ccc(Cl)cc4)c(C#N)c2=S)C(=O)CC(C)(C)C3)C(OC(C)=O)C(OC(C)=O)C1OC(C)=O (centres undefined),-5.25% (inactive)
2,CCCC(C)NC(=O)c1ccc(Cl)c(Cl)c1 (centres undefined),8.3% (inactive)
3,O=c1[nH]c(=O)n(C2CC(O)C(CO)O2)c2ncncc12 (centres undefined),2.15% (inactive)
4,CC1C(O)CC2(C(C)C)CC12 (centres undefined),12.3% (inactive)
5,CCOC(=O)c1ccc(OCC)cc1O,-17.6% (inactive)
6,Nc1c(Cl)cc2c(c1Br)Cc1cc(F)ccc1-2,-0.05% (inactive)
7,CNC(=S)N(C)/N=C/c1ccccc1,-28.9% (inactive)
8,O=C(NC/C=C/Br)Oc1cccc2ccccc12,36.8% (inactive)
9,COC(=O)C(CSC(=O)c1ccccc1)NC(=O)CNC(=O)CNC(=O)C(CCCCNC(=O)OCc1ccccc1)NC(=O)CNC(=O)C(CSC(c1ccccc1)(c1ccccc1)c1ccccc1)NC(=O)OCc1ccccc1 (centres undefined) (Cbz-C(Trt)GK(Cbz)GGC(Bz)-OMe; configuration not given here),-6% (inactive)
10,CC1(C)C(=O)/C=C\C(=O)C(C)(C)C2=CC=C(O2)C(C)(C)C(=O)C(Br)C(Br)C(=O)C(C)(C)C2=CC=C1O2 (centres undefined),5.6% (inactive)
11,C[N+](C)(C)C1C2(CCCCC2)NC(=O)C12CCCCC2 (centres undefined),-3.1% (inactive)
12,O=C(NNC(=O)C(F)(F)F)C(F)(F)F,-10% (inactive)
13,CC(Cc1ccccc1)c1ccccc1 (centres undefined),3.35% (inactive)
14,OC1C(OCc2ccccc2)OC(COCc2ccccc2)C(OC2OC(COCc3ccccc3)C(OCc3ccccc3)C(OCc3ccccc3)C2OCc2ccccc2)C1OCc1ccccc1 (centres undefined),-8.65% (inactive)
15,CCCCOC(=O)c1cccc2c1-c1ccccc1C2=O,-14.9% (inactive)
16,C=CCn1c(SC)nc2c(c1=O)CCCC2,-14.3% (inactive)
17,CCCCCCCCCCCCCCCCCC(=O)Nc1nc(N)nc(N)n1,18.6% (inactive)
18,O=C(O)c1ccc(CC2CCCC2)cc1,-8.2% (inactive)
19,CCC(=O)c1cccc(-c2ccccc2)c1CC,4.05% (inactive)
